The supplement of paper PMC4466140

molecular target: AgAbp1; test: SPOT peptide array binding signal intensity (averaged, normalized) (arbitrary units (background-subtracted, floor 0; scale differs between SH3 domains)); higher = stronger binding of the SH3 domain to the peptide
Procedure: (§1)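 GST-tagged SH3 domains from S. cerevisiae (Sc), A. gossypii (Ag), C. albicans (Ca) and S. pombe (Sp) were incubated at 10 ug/ml overnight at 4 C on cellulose SPOT membranes carrying 292 synthetic 15-mer peptides mined from the S. cerevisiae proteome (cysteines replaced by serines). Binding was detected with anti-GST antibody, HRP secondary and chemiluminescence, quantified with Genespotter, and reported as normalized spot intensities averaged over biological replicates.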

Row | Binder | SPOT peptide array binding signal intensity
1 | VQKRKLPLPGSIASA | 40

molecular target: AgBbc1; test: as above
Procedure: as §1

Row | Binder | SPOT peptide array binding signal intensity
2 | VQKRKLPLPGSIASA | 39.2

molecular target: AgBem1-D1; test: as above
Procedure: as §1

Row | Binder | SPOT peptide array binding signal intensity
3 | VQKRKLPLPGSIASA | 7.25

molecular target: AgBzz1-D1; test: as above
Procedure: as §1

Row | Binder | SPOT peptide array binding signal intensity
4 | VQKRKLPLPGSIASA | 47.8

molecular target: AgBzz1-D2; test: as above
Procedure: as §1

Row | Binder | SPOT peptide array binding signal intensity
5 | VQKRKLPLPGSIASA | 90.2

molecular target: AgCyk3; test: as above
Procedure: as §1

Row | Binder | SPOT peptide array binding signal intensity
6 | VQKRKLPLPGSIASA | 0.5

molecular target: AgFus1; test: as above
Procedure: as §1

Row | Binder | SPOT peptide array binding signal intensity
7 | VQKRKLPLPGSIASA | ≤ 0

molecular target: AgHof1; test: as above
Procedure: as §1

Row | Binder | SPOT peptide array binding signal intensity
8 | VQKRKLPLPGSIASA | 24.6

molecular target: AgHse1; test: as above
Procedure: as §1

Row | Binder | SPOT peptide array binding signal intensity
9 | VQKRKLPLPGSIASA | 58.5

molecular target: AgLsb1; test: as above
Procedure: as §1

Row | Binder | SPOT peptide array binding signal intensity
10 | VQKRKLPLPGSIASA | ≤ 0

molecular target: AgLsb4; test: as above
Procedure: as §1

Row | Binder | SPOT peptide array binding signal intensity
11 | VQKRKLPLPGSIASA | ≤ 0

molecular target: AgMyo5; test: as above
Procedure: as §1

Row | Binder | SPOT peptide array binding signal intensity
12 | VQKRKLPLPGSIASA | 6.25

molecular target: AgNbp2; test: as above
Procedure: as §1

Row | Binder | SPOT peptide array binding signal intensity
13 | VQKRKLPLPGSIASA | ≤ 0

molecular target: AgRvs167; test: as above
Procedure: as §1

Row | Binder | SPOT peptide array binding signal intensity
14 | VQKRKLPLPGSIASA | 0.75

molecular target: AgSho1; test: as above
Procedure: as §1

Row | Binder | SPOT peptide array binding signal intensity
15 | VQKRKLPLPGSIASA | 1.5

molecular target: AgSla1-D1-D2; test: as above
Procedure: as §1

Row | Binder | SPOT peptide array binding signal intensity
16 | VQKRKLPLPGSIASA | 6.5

molecular target: AgSla1-D3; test: as above
Procedure: as §1

Row | Binder | SPOT peptide array binding signal intensity
17 | VQKRKLPLPGSIASA | ≤ 0

molecular target: CaAbp1-D1; test: as above
Procedure: as §1

Row | Binder | SPOT peptide array binding signal intensity
18 | VQKRKLPLPGSIASA | 419

molecular target: CaAbp1-D2; test: as above
Procedure: as §1

Row | Binder | SPOT peptide array binding signal intensity
19 | VQKRKLPLPGSIASA | 782

molecular target: CaBbc1; test: as above
Procedure: as §1

Row | Binder | SPOT peptide array binding signal intensity
20 | VQKRKLPLPGSIASA | 442

molecular target: CaBem1-D1; test: as above
Procedure: as §1

Row | Binder | SPOT peptide array binding signal intensity
21 | VQKRKLPLPGSIASA | 13

molecular target: CaBzz1-D1; test: as above
Procedure: as §1

Row | Binder | SPOT peptide array binding signal intensity
22 | VQKRKLPLPGSIASA | 94

molecular target: CaBzz1-D2; test: as above
Procedure: as §1

Row | Binder | SPOT peptide array binding signal intensity
23 | VQKRKLPLPGSIASA | 44.6

molecular target: CaCyk3; test: as above
Procedure: as §1

Row | Binder | SPOT peptide array binding signal intensity
24 | VQKRKLPLPGSIASA | ≤ 0

molecular target: CaFus1; test: as above
Procedure: as §1

Row | Binder | SPOT peptide array binding signal intensity
25 | VQKRKLPLPGSIASA | ≤ 0

molecular target: CaHof1; test: as above
Procedure: as §1

Row | Binder | SPOT peptide array binding signal intensity
26 | VQKRKLPLPGSIASA | ≤ 0

molecular target: CaHse1; test: as above
Procedure: as §1

Row | Binder | SPOT peptide array binding signal intensity
27 | VQKRKLPLPGSIASA | ≤ 0

molecular target: CaLsb1; test: as above
Procedure: as §1

Row | Binder | SPOT peptide array binding signal intensity
28 | VQKRKLPLPGSIASA | ≤ 0

molecular target: CaLsb4; test: as above
Procedure: as §1

Row | Binder | SPOT peptide array binding signal intensity
29 | VQKRKLPLPGSIASA | ≤ 0

molecular target: CaMyo5; test: as above
Procedure: as §1

Row | Binder | SPOT peptide array binding signal intensity
30 | VQKRKLPLPGSIASA | 0.5

molecular target: CaNbp2; test: as above
Procedure: as §1

Row | Binder | SPOT peptide array binding signal intensity
31 | VQKRKLPLPGSIASA | 70

molecular target: CaRvs167; test: as above
Procedure: as §1

Row | Binder | SPOT peptide array binding signal intensity
32 | VQKRKLPLPGSIASA | 2.17

molecular target: CaRvs167-3; test: as above
Procedure: as §1

Row | Binder | SPOT peptide array binding signal intensity
33 | VQKRKLPLPGSIASA | 4.62

molecular target: CaSho1; test: as above
Procedure: as §1

Row | Binder | SPOT peptide array binding signal intensity
34 | VQKRKLPLPGSIASA | ≤ 0

molecular target: CaSla1-D1-D2; test: as above
Procedure: as §1

Row | Binder | SPOT peptide array binding signal intensity
35 | VQKRKLPLPGSIASA | 118

molecular target: CaSla1-D3; test: as above
Procedure: as §1

Row | Binder | SPOT peptide array binding signal intensity
36 | VQKRKLPLPGSIASA | ≤ 0

molecular target: ScAbp1; test: as above
Procedure: as §1

Row | Binder | SPOT peptide array binding signal intensity
37 | VQKRKLPLPGSIASA | 100

molecular target: ScBbc1; test: as above
Procedure: as §1

Row | Binder | SPOT peptide array binding signal intensity
38 | VQKRKLPLPGSIASA | 30.1

molecular target: ScBem1-D1; test: as above
Procedure: as §1

Row | Binder | SPOT peptide array binding signal intensity
39 | VQKRKLPLPGSIASA | 16.5

molecular target: ScBzz1-D1; test: as above
Procedure: as §1

Row | Binder | SPOT peptide array binding signal intensity
40 | VQKRKLPLPGSIASA | 21.2

molecular target: ScBzz1-D2; test: as above
Procedure: as §1

Row | Binder | SPOT peptide array binding signal intensity
41 | VQKRKLPLPGSIASA | 10

molecular target: ScCyk3; test: as above
Procedure: as §1

Row | Binder | SPOT peptide array binding signal intensity
42 | VQKRKLPLPGSIASA | ≤ 0

molecular target: ScFus1; test: as above
Procedure: as §1

Row | Binder | SPOT peptide array binding signal intensity
43 | VQKRKLPLPGSIASA | ≤ 0

molecular target: ScHof1; test: as above
Procedure: as §1

Row | Binder | SPOT peptide array binding signal intensity
44 | VQKRKLPLPGSIASA | 0.5

molecular target: ScHse1; test: as above
Procedure: as §1

Row | Binder | SPOT peptide array binding signal intensity
45 | VQKRKLPLPGSIASA | 63

molecular target: ScLsb1; test: as above
Procedure: as §1

Row | Binder | SPOT peptide array binding signal intensity
46 | VQKRKLPLPGSIASA | ≤ 0

molecular target: ScLsb2; test: as above
Procedure: as §1

Row | Binder | SPOT peptide array binding signal intensity
47 | VQKRKLPLPGSIASA | ≤ 0

molecular target: ScLsb3; test: as above
Procedure: as §1

Row | Binder | SPOT peptide array binding signal intensity
48 | VQKRKLPLPGSIASA | 525

molecular target: ScLsb4; test: as above
Procedure: as §1

Row | Binder | SPOT peptide array binding signal intensity
49 | VQKRKLPLPGSIASA | 11.5

molecular target: ScMyo3; test: as above
Procedure: as §1

Row | Binder | SPOT peptide array binding signal intensity
50 | VQKRKLPLPGSIASA | ≤ 0

molecular target: ScMyo5; test: as above
Procedure: as §1

Row | Binder | SPOT peptide array binding signal intensity
51 | VQKRKLPLPGSIASA | 1.5

molecular target: ScNbp2; test: as above
Procedure: as §1

Row | Binder | SPOT peptide array binding signal intensity
52 | VQKRKLPLPGSIASA | ≤ 0

molecular target: ScPex13; test: as above
Procedure: as §1

Row | Binder | SPOT peptide array binding signal intensity
53 | VQKRKLPLPGSIASA | 1

molecular target: ScRvs167; test: as above
Procedure: as §1

Row | Binder | SPOT peptide array binding signal intensity
54 | VQKRKLPLPGSIASA | 340

molecular target: ScSho1; test: as above
Procedure: as §1

Row | Binder | SPOT peptide array binding signal intensity
55 | VQKRKLPLPGSIASA | 50

molecular target: ScSla1-D1-D2; test: as above
Procedure: as §1

Row | Binder | SPOT peptide array binding signal intensity
56 | VQKRKLPLPGSIASA | 180

molecular target: ScSla1-D3; test: as above
Procedure: as §1

Row | Binder | SPOT peptide array binding signal intensity
57 | VQKRKLPLPGSIASA | 32.5

molecular target: SpAbp1-D1; test: as above
Procedure: as §1

Row | Binder | SPOT peptide array binding signal intensity
58 | VQKRKLPLPGSIASA | 174

molecular target: SpBbc1; test: as above
Procedure: as §1

Row | Binder | SPOT peptide array binding signal intensity
59 | VQKRKLPLPGSIASA | 0.5

molecular target: SpBzz1-D1; test: as above
Procedure: as §1

Row | Binder | SPOT peptide array binding signal intensity
60 | VQKRKLPLPGSIASA | 232

molecular target: SpBzz1-D2; test: as above
Procedure: as §1

Row | Binder | SPOT peptide array binding signal intensity
61 | VQKRKLPLPGSIASA | ≤ 0

molecular target: SpCyk3; test: as above
Procedure: as §1

Row | Binder | SPOT peptide array binding signal intensity
62 | VQKRKLPLPGSIASA | 15

molecular target: SpHof1; test: as above
Procedure: as §1

Row | Binder | SPOT peptide array binding signal intensity
63 | VQKRKLPLPGSIASA | 197

molecular target: SpHof1-2; test: as above
Procedure: as §1

Row | Binder | SPOT peptide array binding signal intensity
64 | VQKRKLPLPGSIASA | 253

molecular target: SpHof1-3; test: as above
Procedure: as §1

Row | Binder | SPOT peptide array binding signal intensity
65 | VQKRKLPLPGSIASA | 397

molecular target: SpHse1; test: as above
Procedure: as §1

Row | Binder | SPOT peptide array binding signal intensity
66 | VQKRKLPLPGSIASA | 34.1

molecular target: SpLsb1; test: as above
Procedure: as §1

Row | Binder | SPOT peptide array binding signal intensity
67 | VQKRKLPLPGSIASA | 50.6

molecular target: SpLsb4; test: as above
Procedure: as §1

Row | Binder | SPOT peptide array binding signal intensity
68 | VQKRKLPLPGSIASA | 275

molecular target: SpMyo1; test: as above
Procedure: as §1

Row | Binder | SPOT peptide array binding signal intensity
69 | VQKRKLPLPGSIASA | ≤ 0

molecular target: SpNbp2; test: as above
Procedure: as §1

Row | Binder | SPOT peptide array binding signal intensity
70 | VQKRKLPLPGSIASA | 7

molecular target: SpPex13; test: as above
Procedure: as §1

Row | Binder | SPOT peptide array binding signal intensity
71 | VQKRKLPLPGSIASA | ≤ 0

molecular target: SpRvs167; test: as above
Procedure: as §1

Row | Binder | SPOT peptide array binding signal intensity
72 | VQKRKLPLPGSIASA | 55.4

molecular target: SpSla1-D1-D2; test: as above
Procedure: as §1

Row | Binder | SPOT peptide array binding signal intensity
73 | VQKRKLPLPGSIASA | 16.2

molecular target: SpSla1-D3; test: as above
Procedure: as §1

Row | Binder | SPOT peptide array binding signal intensity
74 | VQKRKLPLPGSIASA | ≤ 0
